# Assay results from PubChem BioAssay (NCI).
# “And” between values parts separate entries of the source, which are not always exact repeats. Identical values can stand only once. Compounds without any hit were thinned out: in the full panel of roughly 83,000, 20% have a hit.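 Method: cells in 96-well plates; compound added at one concentration; 48 h incubation; percent growth measured; values under 10 scored active.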 A structure can be active in one record and inactive in another. The source made the active and inactive calls.
# How the values were obtained:
# Assay in all cases: NCI-60 one-dose screen, 48 h (100 = growth as untreated, 0 = no growth, -100 = all killed)
# HCT-15 colon = conditions: 10 µM unless noted
# HT29 colon = conditions: 10 µM unless noted
# SNB-75 CNS = conditions: 10 µM unless noted
# SNB-19 CNS = conditions: 10 µM unless noted
# U251 CNS = conditions: 10 µM unless noted
# PC-3 prostate = conditions: 10 µM unless noted
# SK-MEL-5 melanoma = conditions: 10 µM unless noted
# UACC-62 melanoma = conditions: 10 µM unless noted
# LOX IMVI melanoma = conditions: 10 µM
# SK-MEL-28 melanoma = conditions: 10 µM unless noted
Compound,growth (HCT-15 colon),growth (HT29 colon),growth (SNB-75 CNS),growth (SNB-19 CNS),growth (U251 CNS),growth (PC-3 prostate),growth (SK-MEL-5 melanoma),growth (UACC-62 melanoma),growth (LOX IMVI melanoma),growth (SK-MEL-28 melanoma)
Cn1c(-c2ccccc2)c(/C=C/C2=[N+](C)c3ccccc3C2(C)C)c2ccccc21,38.9% (inactive),0.701% (active),20.6% (inactive),18.5% (inactive),8.73% (active),8.69% (active),-98.4% (active),-3.73% (active),14.8% (inactive),–
CN(C)c1ccc(/C=C/c2sc3ccc4ccccc4c3[n+]2C)cc1,0.902% (active),-100% (active),-95.6% (active),-32.5% (active),-51.2% (active),-38% (active),-100% (active),-75% (active),-35.3% (active),–
Cc1nnc(N/N=C/c2ccc([N+](=O)[O-])o2)[nH]c1=O,15.7% (inactive),27.5% (inactive),42.3% (inactive),11.6% (inactive),4.33% (active),3.62% (active),-24.3% (active),10.6% (inactive),11% (inactive),–
c1ccc(C2NCCNC2c2ccccc2)cc1 (stereo not given),102% (inactive),101% (inactive),87.5% (inactive),102% (inactive),107% (inactive),98.6% (inactive),104% (inactive),102% (inactive),99.1% (inactive),–
O=C1C=CC(=O)c2c(O)c(CO)c(CO)c(O)c21,37.8% (inactive),60% (inactive),55.9% (inactive),103% (inactive),105% (inactive),25.6% (inactive),73.8% (inactive),93.3% (inactive),73.5% (inactive),–
COc1ccc(/C=C2/C(=O)ON=C2C)cc1,112% (inactive),99.2% (inactive),106% (inactive),106% (inactive),98.6% (inactive),97.6% (inactive),103% (inactive),90.3% (inactive),99.4% (inactive),–
C[C@@]1(CO)[C@H](O)CC[C@@]2(C)[C@H]1CC[C@H]1C[C@@H]3C[C@@]12CC[C@@]3(O)COC(=O)CN,54% (inactive),38.7% (inactive),57.3% (inactive),59.6% (inactive),44.3% (inactive),45.4% (inactive),-43.8% (active),26.3% (inactive),29% (inactive),–
CCC(C)C(N)C(=O)NC(CC(N)=O)C(=O)NC(CC(C)C)C(=O)NC(CCCCN)C(=O)NC(C)C(=O)NC(CC(C)C)C(=O)NC(C)C(=O)NC(C)C(=O)NC(CC(C)C)C(=O)NC(C)C(=O)NC(CCCCN)C(=O)NC(CCCCN)C(=O)NC(C(=O)NC(CC(C)C)C(N)=O)C(C)CC (stereo not given),101% (inactive),105% (inactive),85.3% (inactive),98.1% (inactive),69.9% (inactive),80.5% (inactive),3.42% (active),9.79% (active),101% (inactive),–
CC1(C)CCCC2=C1C(=O)N(SC(Cl)(Cl)Cl)C2=O,85.9% (inactive),93.5% (inactive),96.9% (inactive),91.2% (inactive),93.8% (inactive),89.5% (inactive),98% (inactive),96.1% (inactive),83.9% (inactive),99.4% (inactive)
O=Nc1ccc2ccccc2c1O,66.5% (inactive),46.8% (inactive),120% (inactive),97.6% (inactive),55.9% (inactive),44.9% (inactive),47.6% (inactive),27.1% (inactive),7.44% (active),83.8% (inactive)
S=c1[nH]c2cc(Cl)ccc2s1,109% (inactive),102% (inactive),92.3% (inactive),94% (inactive),101% (inactive),94.1% (inactive),95.7% (inactive),88.4% (inactive),97.6% (inactive),110% (inactive)
OC(c1cc(-c2ccc(C(F)(F)F)cc2)nc(C(F)(F)F)c1)C1CCCCN1 (stereo not given),-36.1% (active) and -65.7% (active) and 14.6% (inactive),-49.8% (active) and -67.9% (active) and -54.8% (active),18.6% (inactive) and -18% (active) and 46.3% (inactive),33.4% (inactive) and 37% (inactive) and 53.7% (inactive),-89% (active) and -95.4% (active) and -62% (active),-29.2% (active) and -43.2% (active) and 17% (inactive),-91.6% (active) and -98.8% (active) and 6.65% (active),0.644% (active) and -95.1% (active) and 69.5% (inactive),-55.2% (active) and -97.5% (active) and -80.7% (active),-76.1% (active) and -93.1% (active) and 45.2% (inactive)
CCC(C)(O)Cc1ccc(Cl)cc1 (stereo not given),103% (inactive),103% (inactive),88.2% (inactive),102% (inactive),101% (inactive),94.5% (inactive),91.6% (inactive),101% (inactive),103% (inactive),112% (inactive)
COc1cc(/C=C2\SC(=S)N(/C=C/c3nc4ccccc4[nH]c3=O)C2=O)cc(OC)c1OC,91.7% (inactive),90.6% (inactive),66.9% (inactive),97.5% (inactive),81.8% (inactive),95.2% (inactive),82.7% (inactive),81.9% (inactive),56.7% (inactive),–
CC(C)(C)CC(C)(C)c1ccc(OCCOCCSC(=N)N)cc1,0.972% (active),-7.31% (active),74.8% (inactive),73.6% (inactive),35.9% (inactive),42.6% (inactive),-70.2% (active),75.7% (inactive),-81% (active),-57.1% (active)
NNc1ccc(Cl)cc1Cl,79.8% (inactive),94.2% (inactive),80.7% (inactive),92.5% (inactive),76.4% (inactive),60.4% (inactive),86.1% (inactive),37.2% (inactive),67.5% (inactive),120% (inactive)
CCc1cnc2ccccc2c1/C=C/c1ccc(N(C)C)cc1,26% (inactive),5.62% (active),43.4% (inactive),41.1% (inactive),26% (inactive),54.7% (inactive),46.6% (inactive),25.3% (inactive),43.7% (inactive),59.9% (inactive)
CC(=O)c1ccc2c(c1)CCc1ccccc1-2,93.9% (inactive),102% (inactive),87.1% (inactive),103% (inactive),95.6% (inactive),100% (inactive),99.6% (inactive),109% (inactive),113% (inactive),101% (inactive)
CCCCN(CCCC)CCCCCCCCCCO,94.3% (inactive),89.2% (inactive),101% (inactive),110% (inactive),102% (inactive),115% (inactive),103% (inactive),114% (inactive),95.2% (inactive),112% (inactive)
O=C1/C(=C/c2ccccc2)CCC/C1=C\c1ccccc1,81.5% (inactive),30.5% (inactive),95.9% (inactive),94.6% (inactive),66.2% (inactive),88.9% (inactive),86.7% (inactive),82.6% (inactive),28.8% (inactive),98.5% (inactive)
Cc1onc(-c2ccccc2)c1C(=O)N/N=C/c1cc(Cl)cc(Cl)c1O,25.6% (inactive),42.2% (inactive),61.4% (inactive),43.8% (inactive),25% (inactive),46.2% (inactive),9.32% (active),10.9% (inactive),11.2% (inactive),51.3% (inactive)
O=C1C=CC(O)=CC1=P(c1ccccc1)(c1ccccc1)c1ccccc1,96.2% (inactive),103% (inactive),84.2% (inactive),94.9% (inactive),92.3% (inactive),91.6% (inactive),95.7% (inactive),83.7% (inactive),94.7% (inactive),102% (inactive)
CCCCCC[C@@H](O)C/C=C\CCCCCCCC(=O)OCCOC,103% (inactive),101% (inactive),90% (inactive),97.8% (inactive),105% (inactive),90.4% (inactive),96.2% (inactive),90.6% (inactive),86% (inactive),105% (inactive)
O=C(/C=C/C(Cl)(Cl)Cl)Nc1ccc(Cl)cc1,88.3% (inactive),94.7% (inactive),110% (inactive),103% (inactive),100% (inactive),104% (inactive),90.8% (inactive),98.5% (inactive),-69.8% (active),–
CCN1/C(=C/C(C)=C/c2sc3ccc4ccccc4c3[n+]2CC)Sc2ccc3ccccc3c21,-81.8% (active),-80.6% (active),-94.3% (active),-96.5% (active),-94.1% (active),-84% (active),-97.6% (active),-96.6% (active),-73.9% (active),-98.3% (active)
CCOc1ccc(Nc2nc3c(s2)C(=O)c2ccccc2C3=O)cc1,30.4% (inactive),115% (inactive),76.3% (inactive),89.9% (inactive),78.9% (inactive),57.4% (inactive),62.1% (inactive),56.6% (inactive),-5.52% (active),106% (inactive)
CCCCCCCCCCCCCCCCSC(=NCC)NCC,-36% (active),-61.4% (active),53.3% (inactive),55.3% (inactive),4.98% (active),-42% (active),-38% (active),-8.15% (active),-91.1% (active),43% (inactive)
